# In the library only some 1.4% were active in any assay of this set; here they are far more common.
# MEX-5 binding: C. elegans MEX-5 TCR-2 RNA binding activity; Q9XUB2; MEX-5/FITC-TCR2 RNA binding, fluorescence polarization; hits give low values; activity score (negative = inhibition of binding), % at 10 µM; 300,000 tested, 0.38% active; AID 1832;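 active = inhibition past about -25% in most replicates, and total fluorescence under double the plate's negative control median, limit read from the data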;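 note: 0% = DMSO and -100% = 5 µM competing unlabeled TCR2 RNA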
# E coli Lon inh: E. coli protease La inhibition | P0A9M0 | purified E. coli Lon protease, fluorescence polarization | inhibition, % at 7.94 µM | 360,000 tested, 0.42% active | AID 602123; in the data active = inhibition above about 13%, passing the limit was not always enough;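 note: 0% = enzyme with probe and DMSO and 100% = no enzyme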
# BCLXL inh: blocks human Bcl-xL binding to Bim BH3 peptide; GST-Bcl-xL / FITC-Bim BH3 peptide fluorescence polarization; 320,000 tested, 0.7% active; inhibition, % at 10.9 µM; Q07817;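 active = inhibition above the mean of all tested compounds plus 3 SD, cutoff set per campaign, cut at about 30% in these data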;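 note: 0% = DMSO wells and 100% = unlabeled Bim-BH3 peptide competitor; inhibitors lower millipolarization by displacing the labeled peptide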
# GLD-1 TGE inh: GLD-1-TGE RNA interaction inhibition (C. elegans); AID 2280; purified GLD-1 + fluorescein TGE RNA, fluorescence polarization; Q17339; inhibition, % at 5.96 µM; 320,000 tested, 0.44% active;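 active = percent inhibition above a per-plate cutoff, the plate mean of test compounds plus 3 SD, cut at about 30% in these data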;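 note: 0% = DMSO wells with GLD-1 and probe and 100% = wells lacking GLD-1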
# MCL1 BIM primary: MCL1-BIM-BH3 interaction inhibition (human) | Q07820 | GST-MCL1 / FITC-Bim-BH3 fluorescence polarization | inhibition, % at 10.9 µM | 320,000 tested, 0.68% active;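 active = inhibition above the mean inhibition of all tested compounds plus 3 SD, set per campaign, cut at about 40% in these data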;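 note: 0% = DMSO wells and 100% = unlabeled Bim-BH3 peptide control; higher means more loss of mP so more displacement of Bim peptide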
# Target sequence (Q07820 whole entry, looked up): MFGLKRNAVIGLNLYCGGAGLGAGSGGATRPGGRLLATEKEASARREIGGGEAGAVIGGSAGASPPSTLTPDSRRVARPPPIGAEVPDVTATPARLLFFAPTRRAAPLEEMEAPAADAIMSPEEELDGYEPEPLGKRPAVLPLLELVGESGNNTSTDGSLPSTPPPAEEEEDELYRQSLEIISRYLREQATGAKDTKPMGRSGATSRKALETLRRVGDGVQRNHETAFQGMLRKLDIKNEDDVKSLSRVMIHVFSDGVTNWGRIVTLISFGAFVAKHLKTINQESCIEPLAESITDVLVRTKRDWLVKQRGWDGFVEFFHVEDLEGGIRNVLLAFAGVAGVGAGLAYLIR
# E coli Lon conf: E. coli Lon inhibition confirmation. shares compounds with E coli Lon inh. purified E. coli Lon, fluorescence polarization. inhibition, % at 7.94 µM. 1,400 tested, 31% active. AID 602230; in the data active = inhibition above about 16%;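 note: 0% = enzyme with probe and DMSO and 100% = no enzyme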
# * marks the source's active call; other numbers are inactive results; x = no result given; + = active, no number.
SMILES,MEX-5 binding,E coli Lon inh,BCLXL inh,GLD-1 TGE inh,MCL1 BIM primary,E coli Lon conf
COc1c(O)cccc1[C@@H](O)C1CCN(CCc2ccc(F)cc2)CC1,-29*,35*,41*,58*,40,0
O=S1(=O)CC(N2CC=CC2)CN1Cc1cn(Cc2ccccc2)nn1 (stereo unspecified),x,-3,x,x,x,x
CCOc1ccc(NC(=O)COC(=O)c2c[nH]c3ccccc23)cc1,x,6,x,x,x,x
Cc1ccc(C(C)C)c(OCC(=O)NN=C2CCCC(=O)C2)c1,x,43*,x,5,x,-29
CC(=O)OCCNc1cc(N2CCN(C)CC2)c2noc3c2c1C(=O)c1ccccc1-3,x,-3,x,x,x,x
Cc1cc2oc(=O)cc(CN3CCN(Cc4ccccc4)CC3)c2cc1Cl,-1,21*,-4,-4,-20,-16
O=C(c1ccc([N+](=O)[O-])cc1)n1nc(-c2ccccc2)nc1NCc1ccccc1,2,1,0,5,6,x
COCCNc1nc(C)cc(-c2cc(C(=O)Nc3ccccc3)on2)n1,2,29*,2,-5,4,3
O=C(c1ccc(Cl)cc1)N1CCC2CC1c1cc(-c3ccccc3)ccc12 (stereo unspecified),x,16*,x,x,x,4
COc1ccc(/C=C/c2cc(C(=O)O)c3ccccc3n2)cc1,-4,+,6,10,3,3
NS(=O)(=O)c1ccc(CCNC(=O)COC(=O)c2nc(Cl)ccc2Cl)cc1,x,-12,2,-5,6,x
COC(=O)c1nn(-c2cccc(C(F)(F)F)c2)ccc1=O,2,19*,5,9,2,-9
COc1ccc(NC(=O)/C=C/c2ccco2)cn1,-4,-2,12,10,16,x
COc1cccc(C(C)(O)c2nc(-c3cccs3)cs2)c1 (stereo unspecified),x,14,x,x,x,x
Cc1cccc(C)c1OCc1cc(C(=O)N2CCC(c3ccccc3)CC2)no1,-1,21*,-1,0,4,17*
CCN(CC)S(=O)(=O)c1ccc2c(c1)nc(CCC(=O)Nc1ccc3c(c1)OCO3)n2CC,3,-3,1,2,8,x
O=[N+]([O-])c1ccccc1/C=N\Nc1nccs1,-4,-8,10,-1,6,x
O=C(CN(C(=O)Cn1nnc(-c2ccc(F)cc2)n1)c1ccc(F)cc1)NC1CCCC1,0,18*,3,8,-3,1
Cc1ccc(S(=O)(=O)N2C[C@@H](C)[C@]3(C2)[C@H](O)[C@H](OC(=O)NCc2ccccc2F)C[C@H]2C(=O)N(c4ccccc4)C(=O)[C@H]23)cc1,x,-7,x,x,x,x
CN(C(=O)c1ccccc1F)C(c1ccccc1)c1ccccc1,-1,-5,-1,-3,-10,x
CCOC(=O)NC(=O)/C(C#N)=C\Nc1sccc1C(=O)OC,-8,+,+,+,+,2
Cc1ccc(C2=NN(C(=O)CCCC(=O)O)C(c3ccco3)C2)cc1 (stereo unspecified),0,19*,7,-1,1,-4
O=C1CCCCN1CCc1c[nH]c2ccccc12,-1,14*,2,6,-3,-2
O=S(=O)(Nc1cccc(S(=O)(=O)N2CCCCCC2)c1)c1ccccc1,0,4,3,-2,-3,x
Cc1cc(C(=O)CSc2nnc(-c3ccncc3)n2-c2ccccc2)c(C)n1C,-1,19*,12,16,10,-73
Cc1ccc2c(CN3CCN(Cc4ccccc4)CC3)cc(=O)oc2c1,3,-1,-2,3,-9,x
CC(C)(C)c1ccc(C(=O)NNC(=S)NCc2ccco2)cc1,-1,9,-3,5,-4,x
O=C(Nc1ccc(S(=O)(=O)Nc2ncccn2)cc1)c1ccccc1,2,14,5,-3,6,x
